HT1080 IDH1KD tx = HT-1080 IDH1 knockdown cell toxicity (counter line); HT-1080 IDH1 knockdown viability, ATP luminescence, 48 h; Potency, µM (highest dose often 46.1 µM), for inactives: at the top dose activity, negative = toxicity, actives largely listed as cytotoxic; AID 686971; 360,000 compounds, 2% hits;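 note: potency is the fitted concentration of half-maximal effect; 0% = DMSO wells and -100% = cell-free medium wells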
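In this qHTS, HT-1080 cells depleted of IDH1 are exposed for 48 h at 37 °C to compound titrations. Toxicity is scored from CellTiter-Glo luminescence, with DMSO as full viability and medium alone as none.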
HT1080-NT tox = kills 2HG-producing HT-1080-NT fibrosarcoma cells; HT-1080-NT fibrosarcoma viability, CellTiter-Glo ATP luminescence, 48 h; Potency, µM (series often up to 46.1 µM), for inactives: top-dose activity, negative = less viability, hits mostly cytotoxic; 360,000 compounds, 1.6% hits; AID 686970;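 note: NT is the 2HG producing partner of a matched IDH1 knockdown line; potency is the fitted concentration of half-maximal effect; 0% = DMSO-treated cells and -100% = media-only wells without cells; nearly all actives have a fitted effect of over 55% in size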
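HT-1080-NT fibrosarcoma cells (2HG-overproducing), 750 cells/well in RPMI with 5% FBS, dosed after 2 h and incubated 48 h at 37C. CellTiter-Glo luminescence normalized to DMSO and no-cell wells; concentration-response curves fitted and classed.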
DT40 TDP1 no CPT = qHTS for Inhibitors of human tyrosyl-DNA phosphodiesterase 1 (TDP1): qHTS in cells in absence of CPT; Potency, µM (series often up to 46.2 µM), for the others: top-dose activity change, negative = growth inhibition, actives largely listed as inhibitors; 420,000 compounds, 15% hits; DT40 Tdp1-/- hTDP1 cells, no CPT, ATP luminescence, 48 h; AID 686978, 2013; note: potency is the fitted concentration of half-maximal effect; nearly all actives have a fitted effect of over 55% in size
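Chicken DT40 Tdp1-/- cells complemented with human TDP1, screened without camptothecin (DMSO vehicle only), 400 cells/well. Compounds pin-transferred, cells incubated at 37 °C for at least 48 hr. Growth read as ATP-dependent luminescence (CellTiter-Glo, 30 min at RT).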
IL1B secr inh = inhibitors of inflammasome signaling (IL-1 beta secretion); AID 743279; THP-1 LPS/ATP IL-1B secretion, AlphaLISA, 16 h; stronger effect = lower value; 360,000 compounds, 4.7% hits; activity change, % at 57.5 µM; in the data active = activity change below about -50%; inconclusive = mostly about -30% to -49%
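Secreted IL-1B measured by AlphaLISA bead assay after 16 h compound exposure of THP-1 cells; compounds (final up to 57.5 uM) added 1 h before LPS (250 ng/mL) and ATP (1.25 mM) stimulation; lower signal means less secretion.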
TDP1 cell CPT = growth inhibition of DT40 Tdp1-/-;hTDP1 cells with camptothecin (screen for TDP1 inhibitors). chicken DT40 Tdp1-/-;hTDP1 cells + 20 nM CPT, ATP luminescence, 48 h. AID 686979. 420,000 compounds, 12% hits. Potency, µM (highest dose often 46.2 µM), for inactives: top-dose activity change, negative = growth inhibition, hits mostly inhibitors; note: potency is the fitted concentration of half-maximal effect; nearly all actives have a fitted effect of over 55% in size
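Chicken DT40 Tdp1-/- cells stably complemented with human TDP1 were seeded at 400 cells/well in medium containing 20 nM camptothecin, exposed to pin-transferred compounds, and grown at 37 °C for at least 48 hr. Viability was read as ATP luminescence.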
* hit, by the source's call; i = inactive; ? = inconclusive; · = not tested or not shown; [ ] = another dose, or the depositor's remark. Compounds with a hit are over-represented: about 19% of the library has one in this group of screens. Unless noted, calls come from the whole dose curve; as a rule, active = well fitted curve in the direction sought with a large enough effect; inconclusive = small, poorly fitted or top-dose-only effect, or another doubt; inactive = no such curve, though single readings can be large; an effect the other way counts as inactive or inconclusive. Unless noted, % is set by controls: 0 for no effect and ±100 for the full control effect.

SMILES	HT1080 IDH1KD tx	HT1080-NT tox	DT40 TDP1 no CPT	IL1B secr inh	TDP1 cell CPT
COc1ccc(-c2csc(NC(=O)CSc3nc(SC)ns3)n2)cc1	-4%	-8%	23µM*	9	?
Cn1c(=O)c2c(nc(CN3CCc4ccccc4C3)n2Cc2ccc(F)cc2)n(C)c1=O	-3%	-1%	18µM*	0	21µM*
CCOc1cc2[nH]c(=S)n(Cc3ccc(C(=O)NCC(OC)OC)cc3)c(=O)c2cc1OCC	2%	6%	-6%	15	-15%
Cc1ccc(S(=O)(=O)Cc2ccc(C(=O)NC3CCCC3)o2)cc1	0%	0%	7%	16	12%
CCCN(C(=O)c1cc2c(s1)-c1ccccc1SC2)c1ccccc1F	·	·	16µM*	·	?
COC(=O)C[C@H]1C=C[C@H](NC(=O)Nc2ccccc2F)[C@@H](CO)O1	28%	27%	3%	14	1%
CCc1ccc(Nc2ncc3c(n2)CC(c2ccc(OC)cc2)CC3=O)cc1 (stereo not given)	?	?	16µM*	15	?
COc1ccc(CNCc2ccc3ccccc3c2)c(OC)c1	-10%	-18%	16µM*	-68*	16µM*
COc1ccc(Cl)cc1-c1cc(C(=O)NCc2cccc(Cl)c2)[nH]n1	?	?	?	-15	?
COc1cccc(/C=N/NC(=O)NC2CCCCC2)c1O	-2%	-1%	-20%	?	1%
CCCC(=O)Nc1nnc2n1CCS2	·	·	0%	·	0%
Cc1ccc(-c2[nH]c3cc(C(N)=O)ccc3c(=O)c2O)cc1	2%	4%	18µM*	59	?
O=S(=O)(CC(CN1CCCCC1)N1CCCCC1)c1ccccc1 (stereo not given)	?	?	4.6µM*	-97*	7.3µM*
COc1ccc(C2=NN(C(=O)CSc3nc4ccccc4s3)C(c3ccc(F)cc3)C2)cc1 (stereo not given)	-5%	-6%	?	-6	21µM*
Cc1ccc(S(=O)(=O)c2nc(-c3cccc(C)c3)oc2N2CCCCC2)cc1	·	·	23µM*	·	?
Cc1cc(C)c(Cn2c3ccccc3c3cnn(CC(=O)NC4CCC(C)CC4)c(=O)c32)c(C)c1 (stereo not given)	·	·	?	·	13µM*
O=C(Nc1ccccc1O)c1c(O)c2c([nH]c1=O)CCCC2	?	?	?	-68*	?
Cc1ccc(C2CC(c3ccccc3)=NN2C(=S)Nc2ccccc2)o1 (stereo not given)	?	?	5.8µM*	-9	3.3µM*
CCOC(=O)N1CCN(C(=O)CSCC(=O)Nc2nc(-c3ccc(Cl)s3)cs2)CC1	?	0%[9.24 µM]	18µM*	-26	15µM*
COc1ccc2oc(=O)cc(CN3CCN(Cc4ccccc4)CC3)c2c1	-4%	-3%	?	36	?
O=C(N=Nc1c(O)[nH]c2ccccc12)c1ccccc1NS(=O)(=O)c1cccs1	?	-24%	-29%	-1	16µM*
Cn1ccc2cc(S(=O)(=O)N3CCCC(C(=O)NCc4ccccc4)C3)ccc21 (stereo not given)	·	·	6%	·	-28%
CN(C)CCNc1ncnc2ccccc12	0%	6%	-12%	39	-6%
COc1ccc(NC(=O)C2CCN(S(=O)(=O)c3ccc(OC)c(OC)c3)CC2)cc1	1%[9.24 µM]	-2%	-18%	22	1%
Cn1nccc1C(=O)N1CCc2c([nH]c3ccccc23)C1c1ccc(F)cc1 (stereo not given)	-14%	0%	-7%	-12	-14%
COc1ccc(NS(=O)(=O)c2ccc3[nH]c4c(c3c2)CCCCC4)cc1	·	·	23µM*	·	16µM*
COc1ccc(Cn2c(SCc3ccc(C(=O)NC(C)c4ccccc4)cc3)nc3cccnc32)cc1 (stereo not given)	·	·	?	·	0%
CC1CCCCN1S(=O)(=O)c1ccc(S(=O)(=O)N2CCN(C)CC2)cc1 (stereo not given)	21%	5%	-7%	11	-1%

Screens as filed in PubChem BioAssay.
